This note sets out measurements from PubChem BioAssay (NCI).

What all share (experiment): NCI-60 one-dose screen, 48 h (100 = growth as untreated, 0 = no growth, -100 = all killed)
Holding throughout (settings): 10 µM unless noted

For assay [1], the system named is NCI-H23 lung.
Assay [2] relates to NCI-H226 lung.
Assay [3] deals with NCI-H322M lung.
The subject of assay [4] is HOP-62 NSCLC.
For assay [5], the system named is NCI-H460 lung.
Assay [6] relates to HOP-92 NSCLC.
Assay [7] relates to NCI-H522 lung.
Assay [8] deals with A549/ATCC NSCLC.
Assay [9] relates to 786-0 renal.
The test system of assay [10] is COLO 205 colon.

Compounds without any hit were thinned out: in the full panel of roughly 83,000, 20% have a hit.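 Testing used 96-well plates and a 48-hour single-concentration exposure. Example: -40 means 40% of the starting cells died.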 Unmarked numbers belong to inactive results. Active and inactive are the calls of the source. How the source made its calls: active means growth percent below 10; inactive means the rest.

For the molecule `CC(C)n1cnc2c(=S)nc[nH]c21`, the growth in [1] is 114%; in assay [2], 107%; in assay [3], 112%; in assay [4] it was 108%; in assay [5], 111%; in assay [6], 103%. Moreover, the growth in assay [7] was 105%; in assay [8], 126%; in assay [9], 113%; in assay [10], 114%.
`O=C(c1ccccc1)C1C(=O)N2C(=S)N(c3ccccc3)C(=O)C2C1c1ccc(Cl)cc1` (stereo not given): the growth is 88.2% in assay [1]; 74.5% in [2]; 94.6% in [3]; 93.4% in assay [4]; 86.8% in assay [5]; 91.3% in assay [6]. Moreover, the growth in assay [7] was 94%; in [8], 101%; in assay [9], 100%; in assay [10], 112%.
As for `COc1ccc(C(=S)N2CCN(c3ccccc3Cl)CC2)cc1OC`, the growth in [1] was 117%; in [2], 98.1%; in assay [3], 86.6%; in assay [4], 90.9%; in assay [5], 115%; in assay [6] it was 86%. For the same molecule, the growth is 85.8% in [7], 115% in [8], 97.5% in [9] and 99.5% in assay [10].
For `COc1cc(/C=C/C(=O)c2cccc(Nc3nc(Nc4ccccc4)nc(Nc4ccccc4)n3)c2)cc(OC)c1OC`, the growth in assay [1] is 40.7%; in assay [2], 68.6%; in assay [3], 87.2%; in assay [4], 74.6%; in assay [5], 59.9%; in assay [6], -48.2% (active). Also, the growth is 87.8% in [7], 59.5% in assay [8], 65.1% in assay [9] and 61.2% in assay [10].
In the case of `N#C/C(=C\c1ccc(-c2ccc(Cl)cc2)o1)C(=O)Nc1ncc(Cc2ccc(Cl)cc2)s1`, the growth was 31.8% in assay [1]; 65% in [2]; 22.8% in [3]; -9.27% (active) in assay [4]; -38.3% (active) in [5]; 94.6% in assay [6]. Moreover, the growth in [7] is 46.3%; in [8] it was -8.3% (active); in [9], 42%; in [10], 57.2%.
Regarding `O=C(OCc1ccc2c(Cl)cc(Cl)c(O)c2n1)n1cncn1`, the growth in assay [1] was 44.5%; in assay [2], 59.1%; in [3], 50.4%; in assay [4], 27.5%; in assay [5], 19.9%; in assay [6], 49.4%. Also, the growth is 51.4% in [7], 22.1% in assay [8], 45.7% in [9] and 96.5% in assay [10].
For the molecule `CCN1C(=O)N(CC)C2C1NN=c1s/c(=C\c3cccc([N+](=O)[O-])c3)c(=O)n12` (stereo not given), the growth in [1] was 36.4%; in assay [2] it was 58.2%; in assay [3] it was 45.5%; in assay [4] it was 40%; in [5], 5.14% (active); in assay [6], 55.2%. Moreover, the growth in [7] was -4.92% (active); in assay [8] it was 20.2%; in assay [9], 25%; in [10], 1.16% (active).
Regarding `COC(C(=O)[C@@H](O)[C@@H](C)O)[C@@H]1Cc2cc3cc(O[C@H]4C[C@@H](O[C@H]5C[C@@H](O)[C@H](O)C(C)O5)[C@H](O)C(C)O4)cc(O)c3c(O)c2C(=O)[C@H]1O[C@H]1C[C@@H](O[C@H]2C[C@@H](O[C@H]3C[C@@H](OC)[C@H](O)C(C)O3)[C@@H](O)C(C)O2)[C@H](O)C(C)O1` (stereo not given in full), the growth in [1] is 47.4%; in assay [2] it was 38.8%; in assay [3] it was 50.2%; in [4], 18.8%; in assay [5], 18.7%; in assay [6] it was 64.2%. Also, the growth in assay [7] is 15.5%; in assay [8], 19.2%; in [9], 50.7%; in assay [10] it was 31.2%.
Regarding `Cc1ccc(-c2nc3nc(-c4ccc(F)cc4)nc(N4CCNCC4)c3o2)cc1`, the growth in [1] is 94.4%; in assay [2] it was 116%; in assay [3], 87.7%; in [4], 77.6%; in assay [5], -84.6% (active); in [6], 90.8%. For the same molecule, the growth is 79.8% in assay [7], 27.2% in assay [8], -92.8% (active) in [9] and -78.1% (active) in assay [10].
For `Cc1cc2c(O)c(-c3cccc(Cl)c3)c3sc(=O)oc3c2cc1C`, the growth is 12% in [1]; 42.9% in assay [2]; 59.8% in assay [3]; 76.7% in [4]; 24.9% in [5]; -31.3% (active) in [6]. Further, the growth was 12.7% in assay [7], 69.1% in assay [8], 78.8% in assay [9] and 115% in assay [10].
`CC1(C)CC2=C3C=C[C@@H]4[C@@]5(C)CCC(=O)C(C)(C)[C@@H]5CC[C@@]4(C)[C@]3(C)CC[C@@]2(C(=O)O)CC1=O`: the growth in assay [1] was 71.6%; in assay [2], 53%; in [3], 59.7%; in assay [4], 76%; in assay [5] it was 76.7%; in assay [6] it was 25.8%. The growth in [7] is 65.1%; in assay [8], 48.3%; in assay [9] it was 31.7%; in assay [10], 68.6%.
